NS1 function inh = qHTS Assay for Inhibitors of Influenza NS1 Protein Function; actives 0.4% (n = 270,000); AID 2326, 2010; Potency, µM (doses to about 46.1 µM); calls by dose curve; further: actives are rising curves; nearly all actives have a fitted effect of over 50% in size
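Recovery from NS1-induced slow growth read by OD600 in budding yeast switched to galactose assay medium (pH 6.0, -URA) at 1:100 dilution. Compound 23 nl per well; the matching strain lacking NS1 serves as control.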
Vaccinia Venus = qHTS for Stage-Specific Inhibitors of Vaccinia Orthopoxvirus: Venus Reporter Primary qHTS. Vaccinia virus Venus reporter expression, fluorescence. Potency, µM (top dose mostly 36.5 µM), usual class: inhibitors. actives 0.46% (n = 330,000); calls by dose curve; tested in A549 cells; further: nearly all actives have a fitted effect of over 30% in size
Pf growth 96h = Primary qHTS for delayed death inhibitors of the malarial parasite plastid, 96 hour incubation; P. falciparum luciferase reporter growth, 96 h; Potency, µM (top dose mostly 28.7 µM), most hits filed as inhibitors; actives 6.9% (n = 320,000); AID 504834, 2011
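Delayed-death screen, second-generation endpoint: infected erythrocytes, 2% hematocrit, 0.05% parasitemia final; 96 hours at 37 C, 5% CO2; luciferase detection reagent; luminescence decrease equals reduced growth.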
HCV inh = qHTS Assay for Inhibitors of Hepatitis C Virus (HCV) | Huh7.5.1 HCVcc-Cre infection, luciferase reporter, 44 h | actives 3.4% (n = 340,000) | Potency, µM (series often up to 41.8 µM), usual class: inhibitors
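Whole-lifecycle infectious HCVcc-Cre system; cells 1,000/well, compound then virus (~0.5 moi) added 4 h after plating, 44 h culture. Luciferase read 15 sec following 15 min substrate incubation, room temp.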
Vaccinia mCherry = qHTS for Stage-Specific Inhibitors of Vaccinia Orthopoxvirus: mCherry Reporter Primary qHTS; Vaccinia virus mCherry reporter infection, fluorescence; Potency, µM (doses to about 36.5 µM), actives largely listed as inhibitors; actives 0.63% (n = 310,000); calls by dose curve; tested in A549 cells; further: nearly all actives have a fitted effect of over 35% in size
Pf growth 48h = Primary qHTS for delayed death inhibitors of the malarial parasite plastid, 48 hour incubation; P. falciparum luciferase growth in erythrocytes, 48 h; actives 5.9% (n = 310,000); Potency, µM (series often up to 28.7 µM), usual class: inhibitors
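Read-out is firefly luciferase luminescence from an integrated reporter in P. falciparum, so falling signal marks reduced parasite growth. Infected erythrocytes were at 2% hematocrit and 0.1% parasitemia (final) in Albumax-supplemented RPMI 1640.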
Numbers stand for hits; – = inactive; ? = inconclusive; · = no result shown; [ ] = remark or other dose. In the library only some 11% were active in any assay of this set; here they are far more common. Unless noted, the call rests on the fitted dose curve; in most records, active means well fitted inhibition curve with a large enough effect; inconclusive means small, poorly fitted or top-dose-only effect, or another doubt; inactive means no such curve, though single readings can be large or run the other way.

SMILES | NS1 function inh | Vaccinia Venus | Pf growth 96h | HCV inh | Vaccinia mCherry | Pf growth 48h
CCCCN1C(=O)C(=O)NC[C@@H]1CCCCN | · | – | · | – | – | ·
COc1ccc2c(c1)[nH]c1c(=O)n(CCN3CCCC3)cnc12 | ? | – | – | – | · | –
CCO[C@H]1OC(C(=O)N2CCN(Cc3ccccc3)CC2)=C[C@@H](c2ccccc2)[C@@H]1CCCO | – | – | ? | – | – | ?
COc1ccccc1CC(=O)Nc1ccc(-c2noc(COc3ccc(Br)cc3)n2)cc1 | – | · | – | – | · | ·
CCN(CC)C(=O)CSc1ncnc2sc(-c3ccccc3)cc12 | – | · | · | 13µM | · | –
O=C(Nc1ccc(-c2csc(Nc3ccc(Cl)cc3)n2)cc1)c1ccccc1 | · | – | · | ? | – | ·
O=C(CNc1ccc2ccccc2c1)N/N=C/c1ccc(C(=O)O)cc1 | · | – | – | – | – | –
C=COCCCNc1ncnc2sc(-c3ccccc3)cc12 | – | · | ? | 8.9µM | · | –
O=C(Nc1cccc(NC(=O)c2ccco2)c1)c1ccc2c(c1)OCCO2 | – | – | – | – | – | –
Cc1ccc(CN(Cc2ccco2)c2cnc(S(C)(=O)=O)nc2C(=O)Nc2ccc(Br)cc2)o1 | · | – | · | · | – | ·
CCOC(=O)N1CCN(C(=O)Nc2cccc(Cl)c2)CC1 | – | · | 12µM | – | · | ·
COC(=O)c1sccc1NC(=S)Nc1ccccc1 | – | – | – | – | – | –
C=CCNC(=O)Cc1c(OC)ccc2cc(Br)ccc12 | – | – | –[5.75 µM] | 10µM | – | –
Cc1ccc(N2CCCn3c2nc2c3c(=O)n(CC(=O)OCc3ccccc3)c(=O)n2C)cc1C | ? | · | 5.2µM | · | · | 12µM
c1csc(CNc2ncnc3nc[nH]c23)c1 | – | – | ? | – | – | –
O=[N+]([O-])c1ccc(/C=N/Nc2nc(N3CCCCC3)nc(N3CCCCC3)n2)o1 | – | · | · | 14.1µM | · | ?
COc1ccc(C[C@@H]2OC3(C=CC(=O)C=C3)O[C@H]2Cc2ccc(OC)cc2)cc1 | · | 10µM | · | 3.98µM | ? | ·
O=C(CSCc1c(Cl)cccc1Cl)NCc1cccnc1 | – | – | – | – | – | –
FC(F)(F)c1ccc(/C=N/NC(=S)NC2CCCCC2)cc1 | · | – | 3.29µM | – | – | ?
O=C(Cn1c2ccccc2c(=O)c2cc([N+](=O)[O-])ccc21)Nc1ccccc1Cl | – | · | 9.28µM | – | · | ?
COc1ccc(C2CC(c3c(-c4ccccc4)c4cc(Cl)ccc4[nH]c3=O)=NN2S(C)(=O)=O)cc1OC (configuration not stated) | – | ? | ? | ? | · | 10µM
CSC1=NCCN1C(=O)COc1ccc2ccccc2c1 | – | – | – | – | – | ·
CC1(C)CC(=O)C(C=Nc2ccc3cn[nH]c3c2)=C(O)C1 | – | – | – | – | – | –
CCc1ccc(-c2cn(-c3nc(C)cc(C)n3)c(=N)o2)cc1 | – | · | 10µM | 22µM | · | ?
CC(C)C1C(=O)Nc2ccc(S(=O)(=O)NCc3ccc(Cl)cc3)cc21 (configuration not stated) | · | – | · | · | – | ·
O=C(Cn1cnc2ccccc2c1=O)c1c[nH]c2ccccc12 | – | – | 6.6µM | – | – | –
Cc1cccc(N2CCN(c3ccc4cc(S(=O)(=O)N5CCCCC5)ccc4n3)CC2)c1C | – | – | ? | – | – | 12µM
CCOC(=O)C1=NNC(C(=O)c2ccccc2)C1c1ccc(C)cc1 (configuration not stated) | – | · | 2.1µM | – | · | 1.7µM
COc1cc(/C=C/C(O)=C/C(=O)/C=C/c2ccc(O)cc2)ccc1O | · | – | ? | ? | – | 11.7µM
Cc1ccc(-n2ncc3c(NCCO)ncnc32)cc1Cl | · | – | · | · | – | ·

Screening results deposited in PubChem BioAssay by National Center for Advancing Translational Sciences (NCATS).
